# Results published in publication PMC5540273 (PLoS ONE, 2017).
# Columns and labels:
# Details in all cases: concentration: 1 μM, replicates: in singlicate; n = 1
# [1] = test system: T1, IKK-alpha
# T1 construct: gene CHUK
# [2] = test system: T2, IKK-beta
# T2 construct: gene IKBKB
# [3] = test system: T3, IKK-epsilon
# T3 construct: gene IKBKE
# [4] = test system: INSRR
# [5] = test system: INSR
# [6] = test system: IRAK1
# [7] = test system: IRAK3
# [8] = test system: IRAK4
# [9] = test system: ITK
# [10] = test system: JAK1(JH1domain-catalytic)
# [11] = test system: JAK1(JH2domain-pseudokinase)
# [12] = test system: JAK2(JH1domain-catalytic)
# [13] = test system: JAK3(JH1domain-catalytic)
# [14] = test system: T4, JNK1
# T4 construct: gene MAPK8
# [15] = test system: T5, JNK2
# T5 construct: gene MAPK9
# [16] = test system: T6, JNK3
# T6 construct: gene MAPK10
# [17] = test system: KIT-autoinhibited
# [18] = test system: KIT
# [19] = test system: LATS1
# [20] = test system: LATS2
# 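Note: KINOMEscan kinase panel screen.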
SMILES,%Inh [1],%Inh [2],%Inh [3],%Inh [4],%Inh [5],%Inh [6],%Inh [7],%Inh [8],%Inh [9],%Inh [10],%Inh [11],%Inh [12],%Inh [13],%Inh [14],%Inh [15],%Inh [16],%Inh [17],%Inh [18],%Inh [19],%Inh [20]
COC(=O)Nc1nc2ccc(Oc3ccc(NC(=O)Nc4cc(C(F)(F)F)ccc4F)cc3)cc2[nH]1.Cl [GW654607],72%,36%,17%,0%,0%,21%,6%,3%,0%,69%,0%,55%,16%,0%,65%,7%,0%,100%,0%,0%
Cn1cc(-c2cnc(N)c3c(-c4ccc5c(c4)CCN5C(=O)Cc4ccccc4)csc23)cn1 [GSK2593074],0%,0%,59%,13%,12%,0%,5%,0%,23%,0%,0%,26%,0%,13%,0%,0%,32%,100%,1%,23%
Cc1ccccc1CC(=O)N1CCc2cc(-c3cn(C)c4ncnc(N)c34)ccc21 [GSK2603346],12%,28%,49%,8%,0%,0%,0%,6%,20%,5%,0%,26%,0%,1%,13%,7%,1%,99.8%,0%,0%
CCNC(=O)/C=C/c1n[nH]c2cc(Sc3ccccc3C(=O)NC)ccc12,26%,20%,8%,34%,0%,33%,9%,0%,0%,0%,0%,0%,18%,15%,4%,0%,95%,100%,17%,22%
COc1ccc(C)c(Nc2ccnc(Nc3ccc(-c4cnc[nH]4)cc3)n2)c1.Cl [GW784041],0%,0%,0%,0%,0%,0%,35%,0%,18%,100%,76%,14%,0%,14%,0%,0%,0%,70%,12%,0%
CC(=O)Nc1cn2nc(Oc3cccc(NC(=O)c4cccc(C(F)(F)F)c4)c3)ccc2n1,0%,0%,0%,0%,0%,0%,44%,0%,0%,32%,5%,0%,0%,26%,0%,0%,87%,100%,5%,0%
O=C(Nc1n[nH]c2nc(-c3ccccc3O)ccc12)C1CC1 [SB-711880],0%,0%,10%,0%,0%,0%,2%,0%,46%,36%,0%,0%,0%,38%,31%,24%,32%,0%,0%,0%
Cl.O=C(Nc1ccc(Oc2ccc3[nH]c(NC(=O)c4ccco4)nc3c2)cc1)Nc1cc(C(F)(F)F)ccc1F [GW683134],85%,49%,0%,55%,52%,20%,0%,23%,8%,91.2%,0%,43%,0%,15%,33%,0%,1%,100%,30%,0%
O=C(Nc1n[nH]c2nc(-c3ccccc3)ccc12)C1CC1 [SB-708999],94%,66%,37%,0%,0%,24%,10%,14%,4%,0%,0%,17%,51%,16%,6%,6%,0%,8%,6%,0%
COC(=O)Nc1nc2cc(Oc3ccc(NC(=O)Nc4cccc(SC)c4)cc3)ccc2[nH]1.Cl [GW697999],35%,0%,10%,0%,0%,36%,24%,12%,26%,2%,0%,0%,0%,16%,16%,0%,50%,99.9%,43%,0%
CNc1nccc(-c2ccc3c(N)n[nH]c3c2)n1 [GSK2206003],90%,81%,17%,0%,11%,49%,49%,0%,24%,0%,57%,47%,15%,46%,36%,29%,0%,57%,0%,17%
N#Cc1cnc2cc(-c3cnc(CNCCN4CCOCC4)s3)ccc2c1Nc1ccc(Oc2ccccc2)cc1 [GW664114],29%,23%,43%,0%,7%,49%,0%,37%,21%,10%,0%,0%,0%,13%,6%,0%,0%,19%,0%,3%
Cc1ccc(-c2ccc3occ(-c4ccc(S(C)=O)cc4)c3c2)nn1 (stereo not shown),0%,0%,0%,0%,0%,0%,0%,5%,0%,0%,0%,0%,0%,0%,0%,0%,0%,0%,13%,0%
COc1cc(Nc2ccnc3cc(-c4ccncc4)ccc23)cc(OC)c1OC.Cl [GW494610],23%,13%,0%,13%,8%,24%,0%,10%,0%,33%,0%,12%,0%,49%,54%,37%,0%,76%,0%,0%
O=C1NC(=O)C(c2ccccc2Cl)=C1Nc1cccc(Cl)c1 [SB-342409],18%,36%,0%,1%,7%,28%,0%,32%,14%,1%,0%,24%,65%,19%,12%,3%,0%,0%,0%,0%
Nc1ncc(-c2cn[nH]c2)c2scc(-c3ccc4c(c3)CCN4C(=O)Cc3ccccc3)c12 [GSK2593067],0%,31%,50%,24%,13%,0%,25%,0%,25%,2%,0%,43%,0%,13%,12%,2%,12%,100%,0%,55%
Cc1cc(-c2c(-c3ccc(F)cc3)ncn2CCCN2CCOCC2)nc(N)n1 [SB-222517],0%,0%,0%,26%,8%,0%,0%,0%,6%,0%,57%,16%,0%,5%,0%,0%,20%,15%,15%,0%
CSc1ccc(NC2=C(c3ccc(Cl)cc3)C(=O)NC2=O)cc1 [SB-317658],0%,0%,10%,30%,4%,0%,0%,0%,0%,0%,0%,0%,0%,0%,19%,3%,0%,29%,8%,0%
CN1CCN(Cc2ccc(NC(=O)Nc3ccc(N(C)c4ccnc(Nc5ccc(CS(C)(=O)=O)cc5)n4)cc3)cc2)CC1.Cl [GW827654],29%,22%,28%,0%,42%,44%,66%,15%,28%,61%,84%,99.9%,98.5%,92.7%,76%,88%,61%,100%,20%,37%
CCn1c(-c2nonc2N)nc2c(-c3ccccc3)ncc(OCCCN)c21.O=C(O)C(F)(F)F.O=C(O)C(F)(F)F [GSK260205],32%,16%,3%,0%,0%,29%,0%,21%,14%,11%,71%,3%,0%,26%,85%,85%,0%,41%,100%,93.8%
